# Test results: the supplement of paper PMC8728848
# This is one part of a sample in which the strongest signals are shown more often than they occur.
# B1: Epa1-NP (Candida glabrata), Q6VBJ0 (protein)
# chain: MILNPALFLNKCVCIYTTLILLLLTNGGYATSSNDISLASKDPTTFPLGCSPDITTPKKGLSMELYSYDFRKKGSYPCWDAAYLDPNYPRTGYKSHRLLAKVDGVTGNINFYYHATKGCTPQLGHLPASYNYPKPLTMTNFTMLLYGYFRPKVTGFHTFTISADDLLFVNFGAGNAFDCCRRDSSADHFGNYQAYAIWGSKTAKDELTVHLDAGVYYPIRLFYNNREYDGALSFTFKTESNENTVSDFSEYFFSLDDTEEGCPGLISYDSSCASVKTSKIIGIDYHTETPNENLVPITKTIYHLGIPCTGTTTTPLCGSGFYDPLANKCVTINTSSTSSVTKTTSHTTSKEVSFHSSISSQKTLIPKSIPSPYGPIKSQSIPTEMETSSEISSSEYAFSDVISTPSHSPYTKKHSSLNSSSYTSTVIHSLTSYSISQGIFSTSLSEQNITSKSSTDKFSTATSMSNNITQSSIIISQFSTNNENYTTTSMHTSSDKISTETLNNSISTTTSILFSNSSTILKNNTTIISSDKDTHYHPVNPTIVCSTNKTEIICASITQPSISNSNNHWSSSVLKFNSTTVRSTLPSSAGSNETSINVPFSSSTESNTSTSSTSTSNSKMVRSTLPSSAGSNETSISVPFSSSTESNTSTSSTSTSNSKMVRSTLPSSAGSNETSINVPFSSSTESNTSTSSTSTSNSKTVRSTPFSSAGIIMTSLSQRNNKSASSYASSNSKCYNTADSCRKVHSTPSYLLTSSYTSEGVDYDCSLVSTKLKINDTNCVNNKHTTKSCLKTSVTTTIPTLEIKTARKSSSNTIGLHSYPTSSPNKSISSAPIIGYISSFKTIKTASPSYQTSDLTTITTITSLNNPGSTAVENTHESNDKSRKTSSNDISSKHSVIKETKDAVESSNKSHQTNTLKCSSIIIASSSHNSYESLGGTTLTLTLSKVYSPQNNDTLPFLEISEVNPSRTVLPESSKMMQYLTSTEERNKTARNTIATNIVSISTFHFEGEGNAIRMGYTQLLLMLIGIIVMNIGT
# Tests used:
# Experiment in all cases: glycan array binding signal (z-score within array); higher = stronger binding
# Details in all cases: glycan notation: IUPAC condensed, linker removed
# [1] = biological target: Gal(b1-4)GlcNAc(b1-6)[Gal(b1-3)]GlcNAc
# Summary of the method: (§1)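 Negative Z-scores can be read as non-binding. The Z-score is calculated within each array and then averaged across arrays of one protein sequence at different concentrations or buffers and across linkers. Arrays, 3228 in all, were curated from the Consortium for Functional Glycomics database and kept only where the protein sequence was available.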
# [2] = biological target: Gal3S(b1-3)[Fuc(a1-4)]GlcNAc
# Summary of the method: as §1
# [3] = biological target: GalNAc(a1-3)Fuc(a1-2)Gal(b1-4)GlcNAc(b1-3)[GalNAc(a1-3)Fuc(a1-2)Gal(b1-4)GlcNAc(b1-6)]GalNAc
# Summary of the method: as §1
# [4] = biological target: GalNAc(a1-3)GalNAc
# Summary of the method: as §1
# [5] = biological target: GalNAc(b1-3)Gal(a1-4)Gal(b1-4)GlcNAc
# Summary of the method: as §1
# [6] = biological target: GalNAc(b1-3)GalNAc
# Summary of the method: as §1
# [7] = biological target: GalNAc(b1-4)Gal(b1-4)Glc
# Summary of the method: as §1
# [8] = biological target: GalNAc(b1-4)GlcNAc(b1-3)GalNAc(b1-4)GlcNAc
# Summary of the method: as §1
# [9] = biological target: GalNAc3S(b1-4)GlcNAc3S
# Summary of the method: as §1
# [10] = biological target: Glc(a1-6)Glc(a1-6)Glc
# Summary of the method: as §1
# [11] = biological target: GlcNAc(a1-3)Gal(b1-4)GlcNAc
# Summary of the method: as §1
# [12] = biological target: GlcNAc(a1-4)Gal(b1-4)GlcNAc(b1-3)Gal(b1-4)GlcNAc
# Summary of the method: as §1
# [13] = biological target: GlcNAc(b1-2)[GlcNAc(b1-4)]Man(a1-3)[GlcNAc(b1-4)][GlcNAc(b1-2)[GlcNAc(b1-6)]Man(a1-6)]Man(b1-4)GlcNAc(b1-4)[Fuc(a1-6)]GlcNAc
# Summary of the method: as §1
# [14] = biological target: GlcNAc(b1-3)Gal(b1-4)GlcNAc(b1-3)Gal(b1-4)GlcNAc(b1-2)[GlcNAc(b1-3)Gal(b1-4)GlcNAc(b1-3)Gal(b1-4)GlcNAc(b1-6)]Man(a1-6)[GlcNAc(b1-3)Gal(b1-4)GlcNAc(b1-3)Gal(b1-4)GlcNAc(b1-2)Man(a1-3)]Man(b1-4)GlcNAc(b1-4)[Fuc(a1-6)]GlcNAc
# Summary of the method: as §1
# [15] = biological target: GlcNAc(b1-3)Gal(b1-4)GlcNAc(b1-3)GalNAc
# Summary of the method: as §1
# [16] = biological target: GlcNAc(b1-3)[GlcNAc(b1-6)]GalNAc
# Summary of the method: as §1
# [17] = biological target: GlcNAc(b1-4)GlcNAc(b1-4)GlcNAc(b1-4)GlcNAc(b1-4)GlcNAc(b1-4)GlcNAc
# Summary of the method: as §1
# [18] = biological target: Man(a1-3)[Man(a1-6)]Man(b1-4)GlcNAc(b1-4)GlcNAc
# Summary of the method: as §1
# [19] = biological target: Neu5Ac(a2-3)Gal(b1-4)GlcNAc(b1-2)[Neu5Ac(a2-3)Gal(b1-4)GlcNAc(b1-4)]Man(a1-3)[GlcNAc(b1-4)][Neu5Ac(a2-3)Gal(b1-4)GlcNAc(b1-4)Man(a1-6)]Man(b1-4)GlcNAc(b1-4)GlcNAc
# Summary of the method: as §1
# [20] = biological target: Neu5Ac(a2-3)Gal(b1-4)GlcNAc(b1-3)Gal(b1-4)GlcNAc(b1-3)GalNAc
# Summary of the method: as §1
# [21] = biological target: Neu5Ac(a2-3)GalNAc(b1-4)GlcNAc
# Summary of the method: as §1
# [22] = biological target: Neu5Ac(a2-6)Gal
# Summary of the method: as §1
# [23] = biological target: Neu5Ac(a2-6)Gal(b1-4)GlcNAc(b1-2)Man(a1-3)[GlcNAc(b1-2)Man(b1-4)GlcNAc(b1-2)Man(a1-6)]Man(b1-4)GlcNAc(b1-4)GlcNAc
# Summary of the method: as §1
# [24] = biological target: Neu5Ac(a2-6)Gal(b1-4)GlcNAc6S
# Summary of the method: as §1
# [25] = biological target: Neu5Ac(a2-6)GlcNAc(b1-4)GlcNAc
# Summary of the method: as §1
# [26] = biological target: Neu5Gc(a2-3)Gal(b1-3)GlcNAc
# Summary of the method: as §1
# [27] = biological target: Neu5Gc(a2-3)Gal(b1-4)Glc
# Summary of the method: as §1
# [28] = biological target: Neu5Gc(a2-8)Neu5Ac(a2-3)Gal(b1-4)GlcNAc
# Summary of the method: as §1
# [29] = biological target: Neu5Gc(a2-8)Neu5Gc(a2-3)Gal(b1-4)GlcNAc
# Summary of the method: as §1
binder,measurement,setting,value
B1,glycan array binding signal (z-score),[1],2.48
same,glycan array binding signal (z-score),[2],-0.293
same,glycan array binding signal (z-score),[3],-0.254
same,glycan array binding signal (z-score),[4],-0.306
same,glycan array binding signal (z-score),[5],-0.325
same,glycan array binding signal (z-score),[6],-0.293
same,glycan array binding signal (z-score),[7],-0.286
same,glycan array binding signal (z-score),[8],-0.291
same,glycan array binding signal (z-score),[9],-0.283
same,glycan array binding signal (z-score),[10],-0.338
same,glycan array binding signal (z-score),[11],-0.317
same,glycan array binding signal (z-score),[12],-0.217
same,glycan array binding signal (z-score),[13],-0.285
same,glycan array binding signal (z-score),[14],-0.27
same,glycan array binding signal (z-score),[15],-0.287
same,glycan array binding signal (z-score),[16],-0.284
same,glycan array binding signal (z-score),[17],-0.319
same,glycan array binding signal (z-score),[18],-0.374
same,glycan array binding signal (z-score),[19],-0.295
same,glycan array binding signal (z-score),[20],-0.291
same,glycan array binding signal (z-score),[21],-0.338
same,glycan array binding signal (z-score),[22],-0.276
same,glycan array binding signal (z-score),[23],-0.296
same,glycan array binding signal (z-score),[24],-0.31
same,glycan array binding signal (z-score),[25],-0.281
same,glycan array binding signal (z-score),[26],-0.348
same,glycan array binding signal (z-score),[27],-0.308
same,glycan array binding signal (z-score),[28],-0.286
same,glycan array binding signal (z-score),[29],-0.286
